Source: PubChem BioAssay (National Center for Advancing Translational Sciences (NCATS))
JMJD2A Tudor = qHTS Assay for Inhibitors of JMJD2A-Tudor Domain; Potency, µM (titrated, usually from 114 µM), most hits filed as inhibitors; Lysine-specific demethylase 4A (Homo sapiens), O75164; AID 504339, 2011; 390,000 compounds, 4.4% hits; AlphaScreen JMJD2A-Tudor / H3K4me3 peptide binding; further: nearly all actives have a fitted effect of over 50% in size
GLS inh = qHTS for Inhibitors of Glutaminase (GLS); GLS enzymatic activity, qHTS titration; Potency, µM (doses to about 45.5 µM), actives largely listed as inhibitors; 410,000 compounds, 0.21% hits; AID 624170, 2012
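Coupled fluorescence readout: glutamate oxidase/HRP/Amplex Red detect glutamate formed by hKGA from L-glutamine (1 mM solution added). Buffer 45 mM KH2PO4 pH 8.2, 0.02% Tween-20; reads at t0 and 30 min RT.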
L3MBTL1 block = qHTS Assay for the Inhibitors of L3MBTL1; Lethal(3)malignant brain tumor-like protein 1 (Homo sapiens), Q9Y468; AlphaScreen L3MBTL1–H3K9me1 peptide binding; Potency, µM (highest dose often 57.1 µM), hits mostly inhibitors; 230,000 compounds, 0.66% hits; AID 485360, 2010; further: nearly all actives have a fitted effect of over 60% in size
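AlphaScreen assay: L3MBTL1 (50 nM final) was preincubated 30 min at room temperature with biotinylated H3(1-15)K9me1 peptide (75 nM final), then 30 min with library compounds; streptavidin donor and nickel chelate acceptor beads (10 ug/mL final) added, 30 min dark.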
BAZ2B inh = qHTS Assay for Inhibitors of BAZ2B; 360,000 compounds, 4.4% hits; Bromodomain adjacent to zinc finger domain protein 2B (Homo sapiens), Q9UIF8; Potency, µM (series often up to 114 µM), most hits filed as inhibitors; AlphaScreen BAZ2B-H3K14Ac peptide displacement; further: nearly all actives have a fitted effect of over 60% in size
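In this displacement format the biotinylated H3(5-23) peptide acetylated at Lys14 serves as ligand at 50 nM, with BAZ2B at 50 nM in PBS pH 7.4 containing 0.01% Tween-20. Donor and acceptor beads are 10 ug/mL final.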
G9a inh = qHTS Assay for Inhibitors of Histone Lysine Methyltransferase G9a; Histone-lysine N-methyltransferase EHMT2 (Homo sapiens), Q96KQ7; G9a H3K9 monomethylation, AlphaScreen, 2 h; Potency, µM (highest dose often 102 µM), usual class: inhibitors; 350,000 compounds, 8.8% hits; AID 504332, 2011; further: nearly all actives have a fitted effect of over 75% in size
Target sequence (Q96KQ7 913-1193 limits assumed): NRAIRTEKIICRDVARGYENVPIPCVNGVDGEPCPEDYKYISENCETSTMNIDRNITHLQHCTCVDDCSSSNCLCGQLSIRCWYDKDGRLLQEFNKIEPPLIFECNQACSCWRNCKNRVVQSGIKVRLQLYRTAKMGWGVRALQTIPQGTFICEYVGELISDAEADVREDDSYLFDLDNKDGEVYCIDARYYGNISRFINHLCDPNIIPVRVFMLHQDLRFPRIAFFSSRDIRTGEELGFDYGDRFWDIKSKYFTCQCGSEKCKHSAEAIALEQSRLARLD
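Signal arises when biotinylated H3K9 peptide, once monomethylated, bridges streptavidin donor and antibody-captured acceptor beads. Enzyme at 20 nM was preincubated 15 min with test compounds; peptide 500 nM and SAM 20 uM then reacted for 2 h.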
HP1b binding inh = HTS for Inhibitors of HP1-beta Chromodomain Interactions with Methylated Histone Tails; Chromobox protein homolog 1 (Homo sapiens), P83916; AlphaScreen HP1-beta / biotin-H3K9me3 peptide binding; Potency, µM (series often up to 114 µM), most hits filed as inhibitors; 390,000 compounds, 0.56% hits; further: nearly all actives have a fitted effect of over 70% in size
Target sequence (P83916 whole entry, looked up): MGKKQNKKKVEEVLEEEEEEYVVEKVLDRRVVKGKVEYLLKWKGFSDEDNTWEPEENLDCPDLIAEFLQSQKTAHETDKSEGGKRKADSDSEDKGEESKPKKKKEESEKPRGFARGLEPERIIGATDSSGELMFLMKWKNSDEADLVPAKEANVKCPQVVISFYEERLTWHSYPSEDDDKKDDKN
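HP1-beta protein (50 nM final) preincubated 30 min at room temperature with biotinylated H3(1-18)K9me3 peptide (50 nM) in PBS pH 7.4, 0.01% Tween-20, then compound added for 30 min. AlphaScreen streptavidin donor/nickel chelate acceptor beads (10 ug/mL final), 30 min dark, luminescence read.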
Large screens that a line does not name were inactive. An excerpt weighted towards active compounds, which were near 10% of everything screened. The call rests on the fitted dose curve; in most records, active means well fitted curve in the direction sought with a large enough effect; inconclusive means small, poorly fitted or top-dose-only effect, or another doubt; inactive means no such curve, though single readings can be large; an effect the other way counts as inactive or inconclusive.

CC(=O)Nc1ccccc1-c1nc2ccc(C(=O)N3CCN(c4ccccc4)CC3)cc2[nH]c1=O	G9a inh 45µM
Cc1cc(NS(=O)(=O)c2ccc(NC(=O)c3cnc4scc(C)n4c3=O)cc2)nc(C)n1	G9a inh inconclusive
CCOc1cc2sc(N3CCC(C(=O)Nc4ccccc4Cl)CC3)nc2cc1Br	none (no result: L3MBTL1 block)
CN(C)S(=O)(=O)c1cccc(NC(=S)NC(=O)c2ccco2)c1	JMJD2A Tudor inconclusive, G9a inh 40µM
COc1cc2cc3c(N)c(C(=O)Nc4sc(C)c(C)c4C#N)sc3nc2cc1OC	JMJD2A Tudor 79µM, L3MBTL1 block 3.2µM, BAZ2B inh 56µM, HP1b binding inh inconclusive
O=C(NCC1CCCCC1)C1(CC2CC(c3ccc(Cl)cc3)=NO2)CCNCC1 (configuration not stated)	G9a inh 45µM
Cc1ccc(NC(=O)CN2C(=O)NC3(CCCCCCC3)C2=O)cc1C	G9a inh 1.3µM
Cc1ccc(CN2CCN(/N=C/c3ccc(C(=O)O)cc3)CC2)cc1	G9a inh 7.9µM
N=S(=O)(O)Cc1noc2ccccc12	none (no result: JMJD2A Tudor, GLS inh, L3MBTL1 block, BAZ2B inh, HP1b binding inh)
Nc1ccc(C(=O)Nc2ccc(OC(F)(F)C(F)F)c(NC(=O)c3ccc(N)cc3)c2)cc1	G9a inh inconclusive
CCOc1ccc(NC(c2ccccn2)c2oc(CO)cc(=O)c2O)cc1 (configuration not stated)	JMJD2A Tudor 22µM, BAZ2B inh 20µM, G9a inh 1.4µM, HP1b binding inh inconclusive (no result: L3MBTL1 block)
C/C(=N/N=C/c1ccccc1O)c1ccccc1O	none (no result: L3MBTL1 block)
CCCOc1ccc(CN(CCO)CCO)cc1[N+](=O)[O-]	none
COc1cc(C)c(CNC2CCCCC2)cc1C	JMJD2A Tudor 5µM, BAZ2B inh inconclusive, G9a inh 32µM, HP1b binding inh inconclusive (no result: L3MBTL1 block)
Cc1ccc(C2NCCS2)cc1 (configuration not stated)	G9a inh 45µM (no result: L3MBTL1 block)
COC(=O)CSc1ccc(S(=O)(=O)N2CCC(C)CC2)cc1[N+](=O)[O-]	none
Cc1cc2oc(=O)cc(-c3cc4ccccc4o3)c2cc1O	BAZ2B inh inconclusive (no result: L3MBTL1 block)
Cc1c2cnn(-c3ccccc3)c(=O)c2c(C)n1CCCC(=O)Nc1ccc(F)cc1F	BAZ2B inh inconclusive (no result: L3MBTL1 block)
Cc1nn(CC(=O)NCC(C)c2ccccc2)c(=O)c2cc3ccccc3n12 (configuration not stated)	none (no result: L3MBTL1 block)
COC(=O)c1ccc(NC(=O)N2CCN(Cc3cc(=O)n4nc(-c5ccc(C)cc5)sc4n3)CC2)cc1	none (no result: L3MBTL1 block)
CCOC(=O)c1cc(-c2ccccc2)n(-c2cccc(C(=O)Nc3cccc(C)c3)c2)c1C	JMJD2A Tudor inconclusive, G9a inh inconclusive (no result: L3MBTL1 block)
CN(C)/C=C/C=C1C(=O)CCCC1=O	JMJD2A Tudor inconclusive, L3MBTL1 block 28µM, BAZ2B inh 56µM, G9a inh inconclusive, HP1b binding inh inconclusive
COc1ccc(S(=O)(=O)N2CCOCC2)cc1NC(=O)CSc1nnc(N)s1	G9a inh 45µM
COc1ccc(N2CCN(C3CCCN(S(=O)(=O)c4ccccc4)C3)CC2)cc1 (configuration not stated)	JMJD2A Tudor inconclusive, BAZ2B inh 71µM, HP1b binding inh inconclusive (no result: L3MBTL1 block, G9a inh)
Cc1nc2ccc(NC(=O)c3cc(Cl)ccn3)cc2s1	BAZ2B inh 79µM, G9a inh 45µM (no result: L3MBTL1 block)
c1ccc(CCc2nn3c(C4COc5ccccc5O4)nnc3s2)cc1 (configuration not stated)	JMJD2A Tudor inconclusive, GLS inh inconclusive, G9a inh 3.5µM, HP1b binding inh inconclusive
Cc1cc(C)nc(NC(=O)/C=C/c2ccccc2Cl)n1	none
O=C(Nc1cc(Cl)ccc1-n1cncn1)c1ccc(Br)o1	G9a inh 56µM
